# According to PubChem BioAssay AID1851 (National Center for Advancing Translational Sciences (NCATS), 2009):
# The whole screen tested about 16,000 compounds, of which about 2,600 (16%) were called active. Another 20% or so got no clear call; they are omitted. The call rests on the fitted dose curve; in most records, active means well fitted curve in the direction sought with a large enough effect; inconclusive means small, poorly fitted or top-dose-only effect, or effect the other way; inactive means no such curve, though single readings can be large or run the other way. What follows is part of a selection rich in actives, with near analogues and random picks from the rest.
# Target: Cytochrome P450 2D6 (Homo sapiens) (UniProt P10635)
# Assay: Cytochrome panel assay with activity outcomes
# Details: recombinant CYP, pro-luciferin dealkylation, luminescence, p450-cyp2d6; series mostly up to 57.1 µM
# On the % scale 0 is the no-effect control and ±100 the full control effect.
# Cytochrome P450 2D6 (Homo sapiens), sequence (P10635 whole entry, looked up): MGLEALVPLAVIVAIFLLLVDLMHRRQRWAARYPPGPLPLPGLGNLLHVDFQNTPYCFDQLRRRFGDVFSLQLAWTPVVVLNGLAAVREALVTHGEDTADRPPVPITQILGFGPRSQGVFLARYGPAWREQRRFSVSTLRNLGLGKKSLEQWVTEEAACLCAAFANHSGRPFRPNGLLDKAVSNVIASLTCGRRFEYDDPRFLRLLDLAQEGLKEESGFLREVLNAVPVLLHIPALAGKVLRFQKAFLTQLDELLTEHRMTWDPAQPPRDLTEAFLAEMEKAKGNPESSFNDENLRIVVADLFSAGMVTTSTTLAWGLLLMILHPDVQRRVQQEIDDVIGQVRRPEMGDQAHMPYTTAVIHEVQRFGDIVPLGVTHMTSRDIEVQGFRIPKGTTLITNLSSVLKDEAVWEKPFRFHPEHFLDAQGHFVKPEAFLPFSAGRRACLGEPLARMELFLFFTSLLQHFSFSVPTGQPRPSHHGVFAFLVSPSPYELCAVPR
SMILES,AC50,"activity, negative = inhibition"
O=c1[nH]c(=O)n([C@H]2C[C@H](O)[C@H](CO)O2)cc1/C=C\Br,inactive,
NC(=NCc1ccc(Cl)cc1)SCCCc1cnc[nH]1,12.6 µM (active),
O=C(C[n+]1ccc2ccccc2c1)c1ccc2ccc3ccccc3c2c1,0.794 µM (active),
Cc1nc2ccccc2c(=O)n1-n1cnnc1,inactive,
O=NN(Cc1ccc(Cl)cc1)[C@@H](C(=O)O)c1ccccc1,,6.33% [at 11.4 µM] (inactive)
CNC(=S)NC1CC2CCCC(C1)N2CC(C)C (configuration not stated),5.01 µM (active),
C=C[C@]12CN(C)[C@H]3C1[C@@]1(C(=O)Nc4ccccc41)[C@H]1C[C@H]2[C@H]3CO1,inactive,
CCCCC/C=C\C/C=C\C/C=C\C/C=C\CCCC(=O)NCC(=O)O,inactive,
CCCCCCN=Cc1c(O)n(C)c(=O)n(C)c1=O,inactive,
CC[C@@H](CO)Nc1nc(NCc2ccccc2)c2ncn(C(C)C)c2n1,31.6 µM (active),
N[C@@H](Cn1ccc(=O)n(Cc2ccc(C(=O)O)cc2)c1=O)C(=O)O,inactive,
CC(C)[C@@]1(NC(=O)[C@@H]2C[C@H]3c4cccc5[nH]cc(c45)C[C@@H]3N(C)C2)O[C@]2(O)[C@H]3CCCN3C(=O)[C@H](Cc3ccccc3)N2C1=O,,-17.6% [at 25.6 µM] (inactive)
N[C@@H](Cc1cc(Br)c(O)c(Br)c1)C(=O)O,,10.2% [at 11.4 µM] (inactive)
O=C(O)[C@@H]1[C@H](C(=O)O)[C@]2(Cl)C(Cl)=C(Cl)[C@@]1(Cl)C2(Cl)Cl,,-8.74% [at 11.4 µM] (inactive)
C[C@@H]1O[C@@H](O[C@H]2C[C@@H](O)[C@]3(CO)[C@@H]4[C@@H](O)C[C@]5(C)[C@H]([C@@H]6COC(=O)C6)CC[C@@]5(O)[C@H]4CC[C@@]3(O)C2)[C@H](O)[C@H](O)[C@@H]1O,inactive,
N[C@@H](CCCP(=O)(O)O)C(=O)O,inactive,
CCc1ccc(CCN2CCCCC2)nc1,1.58 µM (active),
NCc1cc(=O)[nH]o1,inactive,
CC(C)CN1CC2(CCN(C(=O)Oc3ccccc3)CC2)C1,inactive,
COCCCN1CCN(c2nnc3n2-c2sc(Br)cc2C(c2ccccc2Cl)=NC3)CC1,inactive,
Cc1cc[c]([Sb]2[O][C@H]([C@H](O)[C@H](O)C(=O)O)[C@@H](CO)[O]2)cc1,,10.9% [at 11.4 µM] (inactive)
COc1ccc2c(c1OC)C(=O)O[C@H]2[C@H]1c2cc3c(cc2CCN1C)OCO3,inactive,
O=C(CCCC1=NS(=O)(=O)c2ccccc2N1)N1CCC2(CC1)OCCO2,inactive,
C[C@]1(C(=O)O)[C@@H]2CC[C@@H](O2)[C@@]1(C)C(=O)O,inactive,
O=C(O)/C=C(\CC(=O)O)C(=O)O,,-1.58% [at 11.4 µM] (inactive)
CC1=NN(c2ccc(S(=O)(=O)O)cc2C)C(=[OH+])[C@H]1N=Nc1cc(S(=O)(=O)O)ccc1C(=O)O.O.[Cr],,-4.46% [at 11.4 µM] (inactive)
O=C(Oc1ccccc1)N1CCC2(CC1)CN(C(c1ccccc1)c1ccccc1)C2,7.94 µM (active),
